The target of one experiment is Albumin (Bos taurus) (UniProt P02769). In words: compounds binding labelled BSA control protein – biochemical, small-molecule microarray, Alexa647 label, 635/667 nm fluorescence, artefact control for SMM control protein annotation, profiling panel (AID 1118).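 Note: score merges 667 nm emission intensity and signal-to-noise per printed compound spot.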 Particulars: BSA-A647 binding, fluorescence 635 nm, higher = more signal.
The nature of experiment [1]: probe aXIP binding to arrayed compounds – biochemical, NeuroSMM set, 635/667 nm fluorescence, primary screen (AID 1119).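 Note: probe is the protein aXip251-270 applied at 1 µg/mL to compound-printed slides; binding of probe to printed compounds measured as 667 nm fluorescence plus signal to noise.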 The settings on record: small-molecule microarray, higher = more signal, called active from +8 up or from −8 down.
Experiment [2] can be described thus: probe aNOTCH3 binding on compound microarray – biochemical, small-molecule microarray, 635/667 nm fluorescence, primary screen (AID 1120).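 Note: probe is a biotin-tagged antibody raised against NOTCH3 rather than NOTCH3 protein; score merges spot fluorescence near 667 nm with spot signal to noise.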 The settings on record: higher = more signal.
Experiment [3] can be described thus: probe aNOTCH2 binding on compound microarray – biochemical, small-molecule microarray, 635/667 nm fluorescence, primary screen (AID 1121).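 Note: score merges feature fluorescence read at 667 nm with its signal to noise.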 Particulars: higher = more signal.
In experiment [4] the target is Carbonic anhydrase 2 (Homo sapiens) (UniProt P00918). In words: compounds binding carbonic anhydrase 2 – biochemical, small-molecule microarray, Alexa647-labelled CAII, profiling panel (AID 1122). The settings on record: CAII-A647 binding fluorescence, higher = more signal.
The nature of experiment [5]: COS7 lysate on small-molecule microarray, probe aHis, 635 nm (AID 1123).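 Note: z-score combines 667nm fluorescence intensity with signal-to-noise per printed compound spot.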 The settings on record: COS7 cell lysate, fluorescence, higher = more signal.
A short description of experiment [6]: probe aLAP1 signal on lysate-treated microarray – cell lysate, small-molecule microarray, COS7 lysate, primary screen (AID 1124).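 Note: lysate comes from COS7 cells expressing LAP1 and is applied at 0.3 µg/mL; score merges spot fluorescence near 667 nm with signal-to-noise over triplicate slides.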 The settings on record: probe aLAP1, fluorescence, higher = more signal.
For a further experiment, the system named is Sam68 (KHDRBS1). In words: compounds binding KHDRBS1 protein – biochemical, small-molecule microarray, 635 nm fluorescence, primary screen (AID 1125).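 Note: score merges 667 nm channel intensity with signal to noise over triplicate slides.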 Particulars: higher = more signal.
Experiment [7] has as its system Chordin-like protein 2 (CHRDL2). As to the kind of experiment: compounds binding chordin-like 2 – biochemical, small-molecule microarray, 635 nm fluorescence, primary screen (AID 1126).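 Note: printed compound slides probed with Chrdl2 protein at 4 µg/mL for 1 h at 4 C; score merges 667 nm emission intensity with signal to noise over three replicate slides.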 Particulars: fluorescence 635 nm, higher = more signal.
For experiment [8], the target named is Concanavalin-A (Canavalia ensiformis) (UniProt P02866). As to the kind of experiment: compounds binding concanavalin A lectin – biochemical, small-molecule microarray, Alexa647 label, 635 nm, artefact control for SMM control protein annotation, primary screen (AID 1127).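 Note: z combines 667 nm emission intensity with signal-to-noise across three replicate slides.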 Particulars: ConA-A647 binding fluorescence, higher = more signal.

Data on 13 compounds can be found in PubChem BioAssay.

Calls of active or inactive are those of the source.

Albumin (Bos taurus), sequence (P02769 whole entry, looked up): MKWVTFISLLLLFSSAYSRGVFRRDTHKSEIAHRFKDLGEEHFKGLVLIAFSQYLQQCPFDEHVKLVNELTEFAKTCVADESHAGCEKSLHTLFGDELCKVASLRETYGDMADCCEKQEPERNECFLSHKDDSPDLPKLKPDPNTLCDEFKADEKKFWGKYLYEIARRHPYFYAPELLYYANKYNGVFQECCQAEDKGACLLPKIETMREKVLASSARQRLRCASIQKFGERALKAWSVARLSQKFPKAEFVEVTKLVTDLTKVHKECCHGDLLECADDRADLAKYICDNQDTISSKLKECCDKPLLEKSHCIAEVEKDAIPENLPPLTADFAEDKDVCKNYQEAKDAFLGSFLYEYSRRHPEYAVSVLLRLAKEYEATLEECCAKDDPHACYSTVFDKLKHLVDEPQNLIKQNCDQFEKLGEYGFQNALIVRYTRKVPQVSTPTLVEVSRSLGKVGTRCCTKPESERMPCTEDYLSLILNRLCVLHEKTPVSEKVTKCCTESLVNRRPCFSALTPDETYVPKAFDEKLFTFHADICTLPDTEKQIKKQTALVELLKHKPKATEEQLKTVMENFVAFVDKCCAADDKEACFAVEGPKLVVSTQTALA
Concanavalin-A (Canavalia ensiformis), sequence (P02866 whole entry, looked up): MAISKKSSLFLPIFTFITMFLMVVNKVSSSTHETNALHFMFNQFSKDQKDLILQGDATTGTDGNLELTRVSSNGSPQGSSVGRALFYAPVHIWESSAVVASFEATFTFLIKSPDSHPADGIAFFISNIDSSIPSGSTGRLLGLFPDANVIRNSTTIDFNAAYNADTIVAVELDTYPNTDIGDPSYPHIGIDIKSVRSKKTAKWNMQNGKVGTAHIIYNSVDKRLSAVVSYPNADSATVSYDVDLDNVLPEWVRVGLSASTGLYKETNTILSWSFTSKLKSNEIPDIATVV

Regarding `CC1CC/C=C\[C@H]2OC34C=CCN(Cn5nnc6ccccc65)C(=O)[C@H]3N(C(CO)C(C)C)C(=O)[C@@H]4C2C(=O)O1` (stereo not given in full), the composite z-score with Albumin (Bos taurus) is 0.568; in experiment [2], -0.0647; in [3] it was -0.14; in [4], 0.662; in experiment [5], 2.23; in experiment [6] it was 0.549. For the same compound, the composite z-score was 0.272 in the experiment with Sam68 (KHDRBS1), -0.89 in experiment [7] and -0.43 in [8]. In addition, the composite Z-score in experiment [1] is -0.0775 (inactive).
With `COCCOC(=O)N1C(=O)[C@@]2(c3cc(C#CCCO)ccc31)[C@H](C(=O)N1CCc3cc(OC)c(OC)cc3C1)[C@H]1C(=O)O[C@H](c3ccccc3)[C@H](c3ccccc3)N1[C@@H]2c1ccc(O)cc1`, the composite z-score in the experiment with Albumin (Bos taurus) was -0.335; in experiment [2] it was 0.0893; in experiment [3], -0.0846; in [4] it was 0.471; in [5], 2.33; in experiment [6] it was 0.255. Also, the composite z-score in the experiment on Sam68 (KHDRBS1) is 1.29; in experiment [7] it was 0.425; in experiment [8], 1.04. The composite Z-score in experiment [1] was 0.566 (inactive).
Regarding `COc1ccc(C(O)C2C=CC3C(=O)NC(=O)C3N2Nc2ccccn2)cc1` (stereo not given), the composite z-score with Albumin (Bos taurus) was -0.131; in experiment [2], 0.0256; in experiment [3], 0.0308; in experiment [4], 0.482; in experiment [5], 1.39; in [6], 0.348. The figures for the composite z-score (with Sam68 (KHDRBS1); in [7]; in experiment [8]) were -0.183, 1 and -0.0999, respectively. Also, the composite Z-score in experiment [1] was 0.841 (inactive).
Regarding `CCCC#C[Si](O[C@H](CC)c1cn([C@H](CO)Cc2ccccc2)nn1)(C(C)C)C(C)C`, the composite z-score in the experiment with Albumin (Bos taurus) was 0.868; in experiment [2], -0.108; in [3] it was -0.0986; in [4] it was 0.667; in [5], 0.516; in experiment [6] it was -0.126. Further, the composite z-score with Sam68 (KHDRBS1) came to 0.838; in experiment [7], 0.322; in experiment [8], 0.632. In addition, the composite Z-score in experiment [1] was -0.483 (inactive).
For `COCCOC(=O)N1C(=O)[C@@]2(c3cc(C#Cc4ccc(OC)cc4)ccc31)[C@H](c1ccccc1OCCO)N1[C@H](c3ccccc3)[C@H](c3ccccc3)OC(=O)[C@H]1[C@@H]2C(=O)N1CCN(c2ncccn2)CC1`, the composite z-score is 0.322 with Albumin (Bos taurus); -0.0288 in [2]; -0.131 in experiment [3]; 0.336 in experiment [4]; 0.572 in [5]; 0.141 in experiment [6]. The composite z-score in the experiment on Sam68 (KHDRBS1) was 0.866; in [7], 0.0135; in experiment [8] it was 0.923. Moreover, the composite Z-score in [1] is 0.179 (inactive).
Consider `O=C(NCc1ccccc1)[C@@]1(CCS(=O)(=O)c2ccccc2)N=C(c2ccc(OCCCO)cc2)O[C@H]1c1ccccc1`, for which the composite z-score is 1.01 in the experiment with Albumin (Bos taurus); 0.471 in [2]; -0.0128 in experiment [3]; 0.615 in [4]; 3.07 in experiment [5]; 0.557 in experiment [6]. Moreover, the values for the composite z-score (in the experiment with Sam68 (KHDRBS1); in experiment [7]; in [8]) were 1.29, -0.481 and 1.16, respectively. For the same compound, the composite Z-score in experiment [1] was 0.198 (inactive).
Regarding `C=CCNC(=O)[C@H]1[C@@H]2C(=O)O[C@@H](c3ccccc3)[C@@H](c3ccccc3)N2[C@@H](c2ccc(O)cc2)[C@]12C(=O)N(C(=O)OCCOC)c1ccc(C#CCNC(N)=O)cc12`, the composite z-score with Albumin (Bos taurus) was -0.213; in experiment [2], 0.0955; in experiment [3], 0.0313; in experiment [4] it was 0.484; in [5], 0.275; in experiment [6] it was 0.0793. The values for the composite z-score (in the experiment on Sam68 (KHDRBS1); in experiment [7]; in [8]) were 1.13, 0.64 and 0.932, respectively. Besides, the composite Z-score in experiment [1] is 0.384 (inactive).
Consider `NC(=O)[C@@H]1[C@H]2C(=O)O[C@H](c3ccccc3)[C@H](c3ccccc3)N2[C@H](c2ccc(O)cc2)[C@@]12C(=O)Nc1ccc(C#CC3(O)CCCCCC3)cc12`, for which the composite z-score is -0.425 with Albumin (Bos taurus); -0.15 in [2]; -0.175 in experiment [3]; 0.792 in experiment [4]; 0.514 in [5]; -0.107 in [6]. The composite z-score in the experiment with Sam68 (KHDRBS1) is -0.427; in [7] it was -0.571; in [8] it was -0.107. Also, in experiment [1], the composite Z-score was 0.339 (inactive).
For `COCCCN1C(=O)[C@@]2(Cc3ccccc31)c1ccccc1C(=O)N(Cc1ccccc1C(F)(F)F)[C@H]2c1ccc(CO)cc1`, the composite z-score with Albumin (Bos taurus) is -0.857; in experiment [2], -0.401; in [3] it was 0.402; in [4], 0.138; in experiment [5], -0.176; in [6], -0.395. Besides, the composite z-score was 1 in the experiment with Sam68 (KHDRBS1), 1.09 in [7] and 0.961 in experiment [8]. Moreover, in [1], the composite Z-score was 0.225 (inactive).
As for `Cc1ccc(S[C@]2(C(=O)NCC(C)C)CC(=O)N(Cc3cc(C(F)(F)F)cc(C(F)(F)F)c3)[C@@H]2c2ccc(CO)cc2I)cc1`, the composite z-score was 0.0274 in the experiment with Albumin (Bos taurus); -0.188 in [2]; -0.0415 in [3]; 0.89 in experiment [4]; 0.234 in [5]; 0.77 in experiment [6]. In addition, the composite z-score with Sam68 (KHDRBS1) is -0.47; in [7], -1.76; in [8], -1.39. Besides, the composite Z-score in experiment [1] is 0.786 (inactive).
As for `C#CCN(CC=C(C)C)[C@H](CO)c1ccccc1`, the composite z-score in the experiment with Albumin (Bos taurus) is -0.258; in experiment [2] it was 0.0081; in [3] it was -0.0819; in experiment [4] it was -0.0144; in [5], -0.41; in experiment [6], -0.277. Besides, the composite z-score in the experiment with Sam68 (KHDRBS1) is 0.584; in experiment [7], -0.184; in experiment [8], -0.711. In experiment [1], the composite Z-score was 0.289 (inactive).
As to `NCCCCCNC(=O)[C@@H]1C[C@@H]2C(=O)NCC(=O)N2[C@@H]1c1ccc(O)cc1`, the composite z-score was 0.802 in the experiment with Albumin (Bos taurus); -0.0889 in [2]; -0.108 in experiment [3]; 0.558 in [4]; 0.899 in [5]; 0.249 in experiment [6]. In addition, the composite z-score in the experiment on Sam68 (KHDRBS1) worked out at 1.31; in experiment [7] it was 0.831; in experiment [8], 1.06. In experiment [1], the composite Z-score is 0.126 (inactive).
Turning to `COC(=O)[C@@]1(Cc2ccc(OC)cc2)[C@H]2c3cc(C(=O)N(C)C)n(Cc4cccc5ccccc45)c3C[C@H]2CN1C(=O)c1ccccc1`, the composite z-score in the experiment with Albumin (Bos taurus) turned out to be 1.02; in [2], 0.726; in [3], 0.624; in experiment [4], 0.753; in [5], 3.03; in experiment [6] it was 0.506. Besides, the composite z-score with Sam68 (KHDRBS1) was found to be 0.432; in experiment [7] it was 0.0735; in experiment [8] it was 0.976. For the same compound, in [1], the composite Z-score is 0.0388 (inactive).
